Laboratory results as given in PubChem BioAssay AID1159580 (chemical genetic matrix, 2015).
The whole screen tested about 5,500 compounds, of which about 2,000 (36%) were called active. About 18% were inconclusive and are not listed. Rule as the data show it: active = normalized growth mostly below about 0.91 (no sharp cut-off); inconclusive = no clear call, values can overlap the other calls; inactive = mostly above about 0.92. This is one part of the list.

Test: chemical genetic growth profiling, strain panel (AID 1159580);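 also: tested at 20 µM; growth read once vehicle control cultures reached saturation at 30 °C; 1 = growth at the plate median or of vehicle wells; lower values mean less growth of the strain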
Settings: growth OD

Measured: normalized growth

CC(C)CC(NC(=O)OCC1c2ccccc2-c2ccccc21)C(=O)O (stereo unspecified)
inactive: S. cerevisiae deletion strains, locus YAL013W, strain DEP1, hits give low values 1.01 | S. cerevisiae deletion strains, locus YBR021W, strain FUR4, hits give low values 0.994 | S. cerevisiae deletion strains, locus YBR229C, strain ROT2, hits give low values 0.997 | S. cerevisiae deletion strains, locus YCL029C, strain bik1, hits give low values 1.03 | S. cerevisiae deletion strains, locus YDL035C, strain GPR1, hits give low values 0.998 | S. cerevisiae deletion strains, locus YDL074C, strain BRE1, hits give low values 1 | S. cerevisiae deletion strains, locus YDL101C, strain DUN1, hits give low values 1.02 | S. cerevisiae deletion strains, locus YDL134C, strain PPH21, hits give low values 0.986 | S. cerevisiae deletion strains, locus YDL185W, strain tfp1, hits give low values 0.998 | S. cerevisiae deletion strains, locus YDL192W, strain arf1, hits give low values 1.01 | S. cerevisiae deletion strains, locus YDR101C, strain arx1, hits give low values 1.01 | S. cerevisiae deletion strains, locus YDR150W, strain NUM1, hits give low values 0.995 | S. cerevisiae deletion strains, locus YDR162C, strain NBP2, hits give low values 1.01 | S. cerevisiae deletion strains, locus YDR318W, strain mcm21, hits give low values 1.02 | S. cerevisiae deletion strains, locus YDR388W, hits give low values 1.01 | S. cerevisiae deletion strains, locus YDR502C, strain sam2, hits give low values 1.02 | S. cerevisiae deletion strains, locus YEL061C, strain CIN8, hits give low values 0.997 | S. cerevisiae deletion strains, locus YER110C, hits give low values 1.02 | S. cerevisiae deletion strains, locus YER155C, strain BEM2, hits give low values 1 | S. cerevisiae deletion strains, locus YER167W, strain BCK2, hits give low values 0.995 | S. cerevisiae deletion strains, locus YGL078C, strain dbp3, hits give low values 1 | S. cerevisiae deletion strains, locus YGL086W, strain mad1, hits give low values 0.981 | S. cerevisiae deletion strains, locus YGL248W, strain PDE1, hits give low values 1 | S. cerevisiae deletion strains, locus YGR078C, strain PAC10, hits give low values 1.02 | S. cerevisiae deletion strains, locus YGR135W, strain pre9, hits give low values 1.02 | S. cerevisiae deletion strains, locus YGR229C, strain SMI1, hits give low values 0.982 | S. cerevisiae deletion strains, locus YGR252W, strain gcn5, hits give low values 0.916 | S. cerevisiae deletion strains, locus YHR030C, strain SLT2, hits give low values 1.01 | S. cerevisiae deletion strains, locus YHR079C, strain IRE1 (second series), hits give low values 1.01 | S. cerevisiae deletion strains, locus YHR094C, strain hxt1, hits give low values 0.997 | S. cerevisiae deletion strains, locus YHR129C, strain ARP1, hits give low values 1.01 | S. cerevisiae deletion strains, locus YHR200W, strain rpn10, hits give low values 1.01 | S. cerevisiae deletion strains, locus YIL066C, strain RNR3, hits give low values 1.02 | S. cerevisiae deletion strains, locus YIL073C, strain SPO22, hits give low values 1.03 | S. cerevisiae deletion strains, locus YIL125W, strain kgd1, hits give low values 0.992 | S. cerevisiae deletion strains, locus YIR030C, strain dcg1, hits give low values 1 | S. cerevisiae deletion strains, locus YJL095W, strain BCK1, hits give low values 1.07 | S. cerevisiae deletion strains, locus YJL134W, strain LCB3, hits give low values 1 | S. cerevisiae deletion strains, locus YJL168C, strain set2, hits give low values 1.01 | S. cerevisiae deletion strains, locus YJL187C, strain SWE1 (second series), hits give low values 1.02 | S. cerevisiae deletion strains, locus YJR043C, strain POL32, hits give low values 1.02 | S. cerevisiae deletion strains, locus YJR075W, strain HOC1, hits give low values 0.997 | S. cerevisiae deletion strains, locus YKL009W, strain mrt4, hits give low values 0.969 | S. cerevisiae deletion strains, locus YKL068W, hits give low values 0.997 | S. cerevisiae deletion strains, locus YKL085W, strain MDH1 (second series), hits give low values 1 | S. cerevisiae deletion strains, locus YKL085W, strain MDH1, hits give low values 1 | S. cerevisiae deletion strains, locus YKL190W, strain CNB1, hits give low values 0.985 | S. cerevisiae deletion strains, locus YKR001C, strain vps1, hits give low values 1.06 | S. cerevisiae deletion strains, locus YLR039C, strain RIC1, hits give low values 1.05 | S. cerevisiae deletion strains, locus YLR058C, strain SHM2, hits give low values 0.997 | S. cerevisiae deletion strains, locus YLR102C, strain apc9, hits give low values 1.01 | S. cerevisiae deletion strains, locus YLR262C, strain YPT6, hits give low values 1.11 | S. cerevisiae deletion strains, locus YLR268W, strain sec22, hits give low values 1.06 | S. cerevisiae deletion strains, locus YLR330W, strain CHS5, hits give low values 0.984 | S. cerevisiae deletion strains, locus YLR342W, strain FKS1 (second series), hits give low values 0.985 | S. cerevisiae deletion strains, locus YLR371W, strain rom2, hits give low values 1.01 | S. cerevisiae deletion strains, locus YLR418C, strain cdc73, hits give low values 1 | S. cerevisiae deletion strains, locus YML016C, strain PPZ1, hits give low values 0.995 | S. cerevisiae deletion strains, locus YML032C, strain rad52, hits give low values 1.01 | S. cerevisiae deletion strains, locus YML124C, strain tub3, hits give low values 1 | S. cerevisiae deletion strains, locus YMR078C, strain ctf18, hits give low values 1.01 | S. cerevisiae deletion strains, locus YMR223W, strain ubp8, hits give low values 0.982 | S. cerevisiae deletion strains, locus YMR263W, strain SAP30, hits give low values 1.01 | S. cerevisiae deletion strains, locus YMR307W, strain GAS1, hits give low values 0.985 | S. cerevisiae deletion strains, locus YNL067W, strain RPL9B, hits give low values 1.03 | S. cerevisiae deletion strains, locus YNL128W, strain TEP1, hits give low values 1.02 | S. cerevisiae deletion strains, locus YNL153C, strain GIM3, hits give low values 1.02 | S. cerevisiae deletion strains, locus YNL233W, strain BNI4, hits give low values 1.01 | S. cerevisiae deletion strains, locus YNL250W, strain rad50, hits give low values 0.996 | S. cerevisiae deletion strains, locus YNL271C, strain bni1, hits give low values 1 | S. cerevisiae deletion strains, locus YNL298W, strain CLA4, hits give low values 0.994 | S. cerevisiae deletion strains, locus YNL307C, strain MCK1, hits give low values 1.02 | S. cerevisiae deletion strains, locus YNL322C, strain KRE1, hits give low values 1 | S. cerevisiae deletion strains, locus YNR052C, strain pop2, hits give low values 1.01 | S. cerevisiae deletion strains, locus YOL006C, strain TOP1, hits give low values 1.1 | S. cerevisiae deletion strains, locus YOL012C, strain htz1 1.27 | S. cerevisiae deletion strains, locus YOL147C, strain pex11, hits give low values 1.01 | S. cerevisiae deletion strains, locus YOR061W, strain CKA2, hits give low values 0.991 | S. cerevisiae deletion strains, locus YOR069W, strain VPS5, hits give low values 1 | S. cerevisiae deletion strains, locus YOR136W, strain idh2, hits give low values 0.99 | S. cerevisiae deletion strains, locus YOR144C, strain elg1, hits give low values 1 | S. cerevisiae deletion strains, locus YOR184W, strain ser1, hits give low values 1.05 | S. cerevisiae deletion strains, locus YOR316C, strain cot1, hits give low values 1.01 | S. cerevisiae deletion strains, locus YPL055C, strain LGE1, hits give low values 0.963 | S. cerevisiae deletion strains, locus YPL241C, strain CIN2, hits give low values 0.993 | S. cerevisiae deletion strains, locus YPR119W, strain clb2, hits give low values 1 | S. cerevisiae deletion strains, locus YPR141C, strain kar3, hits give low values 0.999 | S. cerevisiae deletion strains, locus YPR163C, strain tif3, hits give low values 1.02 | S. cerevisiae deletion strains, locus YPR167C, strain met16, hits give low values 1.01 | S. cerevisiae deletion strains, strain wtn01, hits give low values 1.04 | S. cerevisiae strains, strain wild type, hits give low values 1
